Measured values: PubChem BioAssay AID1053144 (Broad Institute, 2014)
About 160 (4.7%) of roughly 3,400 compounds were called active.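 How the source made its calls: active means fitted curve reaches 30% activation at a concentration no higher than the top valid tested dose, luminescence rising; inconclusive means no clear call, values can overlap the other calls; inactive means signal moving opposite to the expected increase, plus the rest.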 Only a sample is shown. Measured potencies and affinities stand elsewhere.

test: TCF/LEF reporter activation in neural progenitors – cell-based, iPS-derived NPC, luciferase, Wnt3a, cherry-pick, dose response (AID 1053144); conditions: Wnt3a EC25, 24 h; series mostly up to 26 µM; activation: at the top concentration;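 further: Wnt3a stimulus is conditioned medium from Wnt3a-transfected mouse L cells at 5% in well; 0% = neutral control wells and 100% = CHIR-99021 positive control wells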

activation, inactive:
Cc1ccnc(NC(=O)C2COc3ccccc3O2)c1 (configuration not stated) 10.1%
CC(=Nc1ccc(C)cc1)c1sc2ccccc2c1O 3.95%
CC(=Nc1ccccc1O)c1sc2ccccc2c1O 0.949%
CCCC(=O)Nc1ccc(C#Cc2ccccc2)cc1 10.2%
O=C(NN1C(=O)C2C3c4ccccc4C(c4ccccc43)C2C1=O)C1CC1 (configuration not stated) -0.537%
O=C(O)CC(CN1C(=O)c2ccccc2C1=O)c1ccccc1 (configuration not stated) 1.35%
c1ccc(-c2noc(C3CCCCC3)n2)nc1 7.21%
CCc1ccc(NC2=CC(=O)C(=O)c3ccccc32)cc1 -1.95%
Nc1ccc2c(c1)C(=O)c1ccccc1C2=O 6.15%
CC(C)NC(=O)c1cc(-c2ccc3c(c2)OCO3)on1 7.65%
Cc1ccc(S(=O)(=O)N2CCN(C(=O)Cn3c(=O)cnc4ccccc43)CC2)c(C)c1 2.87%
COc1ccccc1CN(C)C(=O)C1COc2ccccc2O1 (configuration not stated) 0.467%
Cc1ccc(/C=C/C(=O)Nc2cc(C)on2)cc1 13%
CC(=O)Nc1ccc(C(=O)COC(=O)C2CC2)c(F)c1 15.5%
CCCC(=O)Nc1ccc(C(=O)COC(=O)C2CC2C)cc1 (configuration not stated) 10.2%
Cc1ccc(OCC(=O)O/N=C(\N)c2ccccn2)cc1C 7.88%
COc1ccc2nc(Nc3ccccc3OC)sc2c1 8.99%
Cc1cc(Cl)ccc1OCc1nnc(-c2ccccc2C)o1 9.09%
COc1ccccc1-c1nc(COc2ccc(Cl)cc2Cl)no1 10.9%
CCOc1ccc(NC2c3ccccc3C(=O)N2c2ccc(Cl)cn2)cc1 (configuration not stated) 1.49%
O=C(CN1C(=O)CCC1=O)Nc1nc(-c2ccc3ccccc3c2)cs1 6.17%
CCN(CC)S(=O)(=O)c1ccc(O)c(NC(=O)COc2ccc(S(=O)(=O)N3CCOCC3)cc2)c1 2.52%
O=C1NC(=Nc2ccccc2)S/C1=C/c1cccs1 7.78%
Cc1ccc(N/C=C2/Sc3ccccc3NC2=O)cc1 0.79%
COC(=O)[C@@H](Cc1c[nH]c2ccccc12)NC(=O)c1ccc2c(c1)OCO2 9.16%
CCCCNC(=O)C1CC(c2cccc(F)c2)=NO1 (configuration not stated) 11.2%
COc1ccc(CNC(=O)C(=O)NCC(c2ccco2)N2CCOCC2)cc1 (configuration not stated) 7.47%
O=C(COc1ccc(Cl)cc1Br)NC(=O)NC1CCCC1 14.6%
Cc1ccc(C(=O)Nc2ccc3c(c2)OCO3)cc1Cl 8.71%
O=C(NCCc1c[nH]c2ccccc12)c1cc(Cl)c2c(c1)OCO2 13.5%
O=C(Nc1ccc(F)cc1F)c1cc2ccccc2oc1=O 11.5%
COc1ccc(/C(N)=N/OC(=O)C2CCCCC2)cc1 9.93%
Cc1ccc(NC(=O)c2sccc2C)cc1[N+](=O)[O-] 11.7%
Cc1cccnc1NC(=O)c1cc2ccccc2oc1=O 7.56%
COc1ccc(-c2nc3c4ccccc4[nH]c(=O)n3n2)cc1 8.52%
O=C(Nc1nccs1)c1sc2cc(Cl)ccc2c1Cl 0.675%
O=C(NCC(=O)N1CCCCC1)c1sc2ccccc2c1Cl 12.8%
C/C(=C\c1ccccc1)C(=O)NCc1ccco1 8.95%
O=C(NN1C(=O)C2C3c4ccccc4C(c4ccccc43)[C@@H]2C1=O)c1ccccc1 (some centres not stated) 1.36%
CCOC(=O)c1cccc(COC(=O)c2cccc(-c3nnc(-c4ccccc4)o3)c2)c1 0.153%
CN(CC(=O)Nc1ccc(F)cc1)C(=O)COC(=O)c1cccc(N(C)C)c1 9.3%
COc1ccc(/C=C2\CCC(C3CCCC3)C2=O)cc1OC (configuration not stated) 3.68%
Cc1cc(C)n(-c2nc3ccccc3s2)n1 4.91%
CN(C)c1ccc(-c2ccc3c(=O)c4ccccc4n(C)c3c2)cn1 4.76%
O=C(COn1nnc2ccccc21)NCC1CCCCC1 9.79%
O=C(NNS(=O)(=O)c1ccccc1)C1CCN(S(=O)(=O)c2ccccc2)CC1 1.1%
O=C(c1ccc(F)cc1)c1cc2ccccc2o1 10.6%
O=C(Nc1ccccc1)c1cc2ccccc2o1 11.2%
COc1ccc(/C=C2/CCc3ccccc3C2=O)cc1OC 4.77%
O=C(/C(=C/c1ccc(Cl)cc1)c1nc2ccccc2[nH]1)c1ccccc1 -5.94%
Cc1ccc(/C=C/C(=O)c2nc3ccccc3[nH]2)cc1 21.5%
Nc1c(C(=O)Nc2ccc(Cl)cc2)oc2ccccc12 9.62%
CCOc1ccc(CCNC(=O)COC(=O)c2cccc(N(C)C)c2)cc1OCC 18.4%
CCc1nnc(NC(=O)/C=C/c2ccco2)s1 10%
O=C(/C=C/c1ccco1)Nc1ccccc1C(=O)O 13.5%
CCOc1ccc(CCNC(=O)COc2cc(=O)n(C)c3ccccc23)cc1OCC 17.3%
CC(C)(C)c1ccc(/C=C/C(=O)Nc2cccnc2)cc1 14.5%
Cc1cc(C(=O)COC(=O)c2ccc(O)cc2)c(C)n1CC(F)(F)F 19.3%
C(=C\c1cc(/C=C/c2ccccc2)ncn1)/c1ccccc1 8.61%
COc1ccc(C(=O)/C=C/c2ccccc2C(F)(F)F)cc1 17%
CCCCOC(=O)Nc1ccc(N2CCCCC2)cc1 10.5%
COC(=O)c1ccc(NC(=O)Cc2ccccc2)cc1 7.35%
COc1ccc(/C=C(/NC(=O)c2ccccc2Cl)C(=O)O)cc1 0.835%
O=C(O)Cc1sc(Nc2ccccc2)nc1-c1cccs1 11.4%
Cc1nc(Nc2ccccc2)sc1C(=O)c1ccccc1 7.59%
O=C(Nc1ccc(Cl)cc1)Nc1ccccc1C(=O)NCc1ccco1 21.4%
Cc1ccsc1C(=O)OCc1cc(=O)n2ccsc2n1 15.6%
COC(=O)CNc1c(-c2ccccn2)nc2ccc(Br)cn12 4.47%
COC(=O)c1ccc(NC(=O)c2cccc(OC)c2)cc1 11%
COc1ccc(NC(=O)c2cccc(OS(=O)(=O)N(C)C)c2)cc1 9.03%
O=C(/C=C\c1ccco1)Oc1cccc2cccnc12 -5.59%
C(=N\Nc1nccc(-c2cccnc2)n1)/c1ccccc1 8.07%
CC(C)(C)c1cc(C(=O)NNC(=O)c2ccc(C(F)(F)F)cc2)no1 1.66%
CN(C)c1ccc(/C=C/c2ccncc2)cc1 5.29%
COc1ccc(/C=C/C(=O)c2ccccn2)cc1 14.1%
COc1c(OC(C)=O)ccc(/C=C/c2ccc3cccc(OC)c3n2)c1[N+](=O)[O-] -1.16%
CC(=O)Nc1ccc(-c2ccnc3c2CC(C)(C(=O)NC(C)C)O3)cc1 (configuration not stated) 0.429%
